The target of assay [1] is Nucleoli Translocation, AR (gene 367) (UniProt P10275). Kind of assay: UPITT_HCI_U2OS_AR_TIF2_Nucleoli_Antagonist: University of Pittsburgh U2OS Androgen Receptor-Transcriptional Intermediary Factor 2 (AR-TIF2) Antagonism High Content Imaging Assay for Nucleoli Translocation (AID 2283997; active = hit-call score of the fitted dose curve at least 0.9, where 1 is the maximum). The gist of the method:
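Antagonism is read as loss of nucleolar AR-RFP signal relative to DHT, imaged in U2OS cells also carrying GFP-TIF2. Compounds screened at 20 uM final, 0.2% DMSO; primary actives retested in triplicate.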

For assay [2] the target is unchanged. Kind of assay: UPITT_HCI_U2OS_AR_TIF2_Nucleoli_Agonist: University of Pittsburgh U2OS Androgen Receptor-Transcriptional Intermediary Factor 2 (AR-TIF2) Agonism High Content Imaging Assay for Nucleoli Translocation (AID 2283998; active = hit-call score of the fitted dose curve at least 0.9, where 1 is the maximum). Put shortly: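 Readout is red (AR-RFP) fluorescence localized to nucleoli, measured by high-content imaging and analysed for increase relative to DMSO. Compound series spanned 0.195 to 50 uM final in 0.5% DMSO.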

For assay [3], the target named is Ratio of Nucleoli Translocation and Cytoplasm, AR (gene 367) (UniProt P10275). Kind of assay: UPITT_HCI_U2OS_AR_TIF2_Nucleoli_Cytoplasm_Ratio_Agonist: University of Pittsburgh U2OS Androgen Receptor-Transcriptional Intermediary Factor 2 (AR-TIF2) Agonism High Content Imaging Assay for Ratio of Nucleoli Translocation and Cytoplasm (AID 2284000; active = hit-call score of the fitted dose curve at least 0.9, where 1 is the maximum;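 note: hits raise the red nucleolar to cytoplasm ratio above vehicle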). Put shortly: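 Compounds tested at 20 uM final in primary screen (0.2% DMSO) and 0.195-50 uM final in dose-response (0.5% DMSO). Imaging of human U2OS cells bearing RFP-AR and GFP-TIF2; endpoint is nucleoli/cytoplasm red signal ratio, positive direction relative to DMSO.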

Assay [4] in a line: CCTE_Shafer_MEA_acute_spike_number: CCTE's Neural Acute Assay for Total Number of Spikes, Shafer Lab (AID 2284008).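 For AC50: curve fitted for decrease in spike count so AC50 reflects inhibitors.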 The gist of the method:
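Read-out is the total spike count over 40 min, expressed as percent change from each well's own pre-treatment baseline and fitted in the loss direction against DMSO. Rat cortical neurons were exposed at 0.03-40 uM on DIV 13 or 15.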

Assay [5] can be described thus: CCTE_Shafer_MEA_acute_firing_rate_mean: CCTE's Neural Acute Assay for Mean Firing Rate, Shafer Lab (AID 2284009).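 Note: analyzed for loss of signal so actives lower firing rate relative to DMSO.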 The gist of the method:
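Primary rat cortical neurons on 16-electrode MEA wells were exposed on DIV 13 or 15 to compound (0.03-40 uM). Spike counts per recording time, averaged over electrodes, were compared between 40-min baseline and 40-min post-exposure recordings as percent change.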

Assay [6] can be described thus: CCTE_Harrill_HTTr_Viability_MCF7: CCTE's 6-hour Cell Viability Assessment for the High-Throughput Transcriptomics (HTTr) Platform, in MCF-7 cells cultured in DMEM + 10% fetal bovine serum, Harrill Lab (AID 2284010). Put shortly: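 Propidium iodide exclusion, imaged by high-content analysis, gauged viability after a six-hour exposure across eight concentrations. Cells were MCF-7 grown in DMEM with 10% fetal bovine serum; fits run in both directions against DMSO.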

Assay [7] is described as follows: CCTE_Harrill_HTTr_Apoptosis_MCF7: CCTE's 6-hour Apoptosis Assessment for the High-Throughput Transcriptomics (HTTr) Platform, in MCF-7 cells cultured in DMEM + 10% fetal bovine serum, Harrill Lab (AID 2284011). Put shortly: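 MCF-7 (DMEM + 10% FBS), 384-well; 8-pt dilution series, 6 h chemical exposure; caspase-3/7 activation via CellEvent Caspase 3/7 Green, HCI; bidirectional fit vs DMSO.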

The nature of assay [8]: CCTE_Harrill_HTTr_CellCount_MCF7: CCTE's Cell Proliferation Assessment for the High-Throughput Transcriptomics (HTTr) Platform, Harrill Lab (AID 2284012; active = hit-call score of the fitted dose curve at least 0.9, where 1 is the maximum;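 note: cells exposed to compound for six hours; intended direction is loss of nuclei count meaning fewer cells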). The gist of the method: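 Cell count from high-content imaging of Hoechst-labeled nuclei serves as viability/growth readout. Chemicals were applied to MCF-7 cells in eight concentrations for six hours, with fitting in both directions relative to DMSO.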

The nature of assay [9]: CCTE_Shafer_MEA_acute_per_burst_spike_number_mean: CCTE's Neural Acute Assay for Average Number of Spikes Per Burst, Shafer Lab (AID 2284015).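 Note: hits are decreases in mean spikes per burst versus baseline.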 Put shortly: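 Primary rat cortical neurons on 48-well MEA plates, treated on DIV 13 or 15 at 0.03-40 uM. Spontaneous activity recorded 40 min before and 40 min after compound at 37 C; percent change in mean spikes per single-electrode burst per well, fitted in the loss direction versus DMSO.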

Assay [10] in a line: CCTE_Shafer_MEA_acute_interburst_interval_mean: CCTE's Neural Acute Assay for Mean Interburst Interval, Shafer Lab (AID 2284016).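 Note: percent change of mean interburst interval versus each well's own pre-dose baseline; curves fitted for decrease in interburst interval relative to DMSO.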 The gist of the method: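 Primary rat cortical neurons on 16-electrode MEA wells were recorded 40 min at baseline on DIV 13 or 15, then 40 min after compound (0.03-40 uM), at 37 C. Value is percent change in mean interburst interval per well, DMSO as negative control.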

Assay [11] is described as follows: CCTE_Shafer_MEA_acute_burst_percentage_mean: CCTE's Neural Acute Assay for Percentage of Spikes in a Burst, Shafer Lab (AID 2284017).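 For AC50: curve fitted for loss of signal so potency reflects decreased burst percentage.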 Put shortly: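 Primary rat cortical neurons on 16-electrode MEA wells; 40 min baseline recorded at DIV 13 or 15, then 40 min after compound (0.03-40 uM) at 37 C. Well-mean fraction of spikes in single-electrode bursts; percent change from baseline, DMSO as negative control.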

Assay [12] in a line: CCTE_Shafer_MEA_acute_burst_percentage_std: CCTE's Neural Acute Assay for Standard Deviation of Burst Percentage, Shafer Lab (AID 2284018).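 Note: fitted in the negative direction so actives lower burst percentage SD.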 Put shortly: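 Value is percent change from baseline in the across-electrode SD of spikes-in-bursts percentage, wells with >/= 10 active electrodes. Acute 40-min exposure to 0.03-40 uM on DIV 13 or 15 rat cortical cultures, recorded at 37 C after 40-min baseline.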

For a further assay, the system named is DIO1 (gene 1733). Briefly: CCTE_GLTED_hDIO1: CCTE's human Deiodinase 1 (DIO1) Inhibition Assay, Great Lakes Toxicology and Ecology Division (GLTED) Lab (AID 2283987; active = hit-call score of the fitted dose curve at least 0.9, where 1 is the maximum;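 note: isolated human DIO1 enzyme in a cell-free setup rather than cells; enzyme activity read as free iodide liberated from substrate via Sandell-Kolthoff colorimetry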). Put shortly:
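Inhibition of human deiodinase 1 is scored as reduced iodide liberation after a 3 h enzyme–chemical incubation, detected colorimetrically by the Sandell-Kolthoff reaction against DMSO controls.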

Assay [13] in a line: CCTE_Simmons_MITO_basal_resp_rate: CCTE's HepG2 Seahorse XF Respirometric Screening Assay at Basal Respiratory State, Simmons Lab (AID 2284001). As to conditions: actives raise or lower the signal. Put shortly: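 Basal-phase OCR in HepG2 cells, read at 6-min intervals across a 72-min run, with test compound injected at 125 nM–100 uM final (7 points). Fitted both directions against DMSO; three biological replicates per concentration.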

Assay [14] is described as follows: CCTE_Simmons_MITO_max_resp_rate: CCTE's HepG2 Seahorse XF Respirometric Screening Assay at Maximal Respiratory State [uncoupled], Simmons Lab (AID 2284002). The settings on record: actives raise or lower the signal. Put shortly: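 Read-out is oxygen consumption rate at maximal respiration, taken after FCCP uncoupling of compound-treated HepG2 cells. Seven final concentrations from 125 nM to 100 uM were tested, each in three biological replicates.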

The nature of assay [15]: CCTE_Simmons_MITO_inhib_resp_rate: CCTE's HepG2 Seahorse XF Respirometric Screening Assay at Inhibited Respiratory State [full ETC block], Simmons Lab (AID 2284006). The settings on record: actives raise or lower the signal. Put shortly:
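This endpoint is the respiration rate remaining after rotenone/antimycin A block, in HepG2 cells on a Seahorse XF96. Chemicals spanned 125 nM–100 uM final, in three biological replicates. OCR was read every 6 minutes for 72 minutes and compared with DMSO vehicle.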

Assay [16] is described as follows: CCTE_Simmons_MITO_viability: CellTiter-Glo Viability Assessment for CCTE's HepG2 Seahorse XF Respirometric Screening Assay [post-hoc], Simmons Lab (AID 2284007; active = hit-call score of the fitted dose curve at least 0.9, where 1 is the maximum;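 note: cells exposed to chemical for 90 min before the ATP read; actives lower ATP signal relative to DMSO baseline meaning reduced viability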). Put shortly:
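Luciferase-coupled ATP read-out after the Seahorse run: HepG2 cells treated 90 minutes with test chemical, 7-point series of 125 nM–100 uM final, in triplicate biological runs. Vehicle DMSO; dichlone as positive control over 8 concentrations.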

Structures are written as SMILES. Several values for one entry are separate records, joined by “and”; a condition that tells them apart may be missing. Identical values can stand only once. Records with an inconclusive call do not appear. Where a structure was tested more than once in an assay, its records may differ in their call. Activity calls are given as the source filed them. Rule for the calls, unless noted: active = hit-call score of the fitted dose curve at least 0.9, where 1 is the maximum; inactive = score below 0.9.

Chain of Nucleoli Translocation, AR (gene 367) (P10275 whole entry, looked up): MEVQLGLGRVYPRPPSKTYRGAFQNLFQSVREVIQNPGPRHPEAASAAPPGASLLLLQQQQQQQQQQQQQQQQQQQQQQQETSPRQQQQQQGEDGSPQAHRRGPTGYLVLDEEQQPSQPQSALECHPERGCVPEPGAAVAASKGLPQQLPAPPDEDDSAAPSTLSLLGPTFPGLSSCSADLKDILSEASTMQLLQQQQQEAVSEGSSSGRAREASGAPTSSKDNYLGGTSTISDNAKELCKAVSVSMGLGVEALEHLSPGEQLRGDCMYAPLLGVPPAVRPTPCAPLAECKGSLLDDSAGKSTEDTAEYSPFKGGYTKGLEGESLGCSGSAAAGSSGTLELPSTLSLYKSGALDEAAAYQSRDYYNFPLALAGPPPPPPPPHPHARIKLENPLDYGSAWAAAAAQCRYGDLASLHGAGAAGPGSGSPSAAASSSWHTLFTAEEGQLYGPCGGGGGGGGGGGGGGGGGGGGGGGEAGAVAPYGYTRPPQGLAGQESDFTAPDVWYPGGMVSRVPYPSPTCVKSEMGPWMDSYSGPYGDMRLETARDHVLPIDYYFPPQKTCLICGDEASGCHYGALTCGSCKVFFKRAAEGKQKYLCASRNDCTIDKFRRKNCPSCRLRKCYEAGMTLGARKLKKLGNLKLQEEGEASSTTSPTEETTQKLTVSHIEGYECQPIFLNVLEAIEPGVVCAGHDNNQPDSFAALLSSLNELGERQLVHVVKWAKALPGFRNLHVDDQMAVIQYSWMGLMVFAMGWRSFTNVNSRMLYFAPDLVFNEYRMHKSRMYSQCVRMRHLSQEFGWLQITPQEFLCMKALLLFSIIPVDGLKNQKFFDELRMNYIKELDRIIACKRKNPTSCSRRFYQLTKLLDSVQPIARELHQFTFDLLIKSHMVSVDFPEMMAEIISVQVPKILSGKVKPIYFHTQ
Chain of Ratio of Nucleoli Translocation and Cytoplasm, AR (gene 367) (P10275 whole entry, looked up): as above

On to `COC(=O)c1cccc(C(=O)OC)c1`, for which the result in assay [1] and in [2] was inactive.

In the case of `CC(CCO)CC(C)(C)C` (stereo not drawn), the outcome in assay [1], in assay [2] and in assay [3] was inactive.

In the case of `CCn1cc(C(=O)O)c(=O)c2ccc(C)nc21`, the AC50 in [4] and in assay [5] was 3 nM (active) in each case. The result in [6], in [7], in assay [8], in [9], in [10] and in [11] was inactive. Moreover, the compound was called inactive in assay [12].

For the compound `CCOc1ccc(NC(C)=O)cc1`, the compound was classed as inactive in assay [1], in [2], in [3], in assay [6], in assay [7] and in assay [8].

Consider `CCO[Si](CC)(OCC)OCC`, for which the compound was classed as inactive in [1], in [2] and in [3].

For `CC/C(=C(\c1ccccc1)c1ccc(OCCN(C)C)cc1)c1ccccc1`, the AC50 in the assay on DIO1 (gene 1733) is 56.9 µM (active) and 72.6 µM (active); in [16], 73.5 µM (active); in assay [4], 2.73 µM (active) and 4.6 µM (active); in assay [5], 2.73 µM (active) and 4.63 µM (active); in assay [6], 67.3 µM (active); in assay [8] it was 72.5 µM (active). In addition, the AC50 in assay [9] was 18.3 µM (active); in assay [10] it was 3.74 µM (active); in assay [11], 18.3 µM (active) and 15.8 µM (active); in [12], 15.3 µM (active). Further, the compound was classed as inactive in [13], in assay [14], in assay [15], in [6], in [7] and in [8]. In addition, the compound was called inactive in assay [9], in assay [10] and in [12].

`CC1COC(=O)O1` (stereo not drawn): the compound was classed as inactive in assay [1], in assay [2] and in assay [3].

`COc1cc(OC)c2ccc(=O)oc2c1`: the compound was called inactive in [1].

For `CCCCOCCOCCO`, the result in assay [4], in [5], in assay [6], in [7], in [8] and in [9] was inactive. The outcome in assay [10], in assay [11] and in assay [12] was inactive.

As to `CC(=O)c1ccc(C)cc1`, the AC50 in assay [4] and in assay [5] was 3 nM (active) throughout. For the same compound, the compound was classed as inactive in assay [9], in assay [10], in assay [11] and in assay [12].

In the case of `CCCCCCCCOC(=O)c1ccc(O)cc1`, the AC50 with DIO1 (gene 1733) is 86.4 µM (active).

Take `CC(C)CCCC(C)(C)O`: the call in assay [4], in assay [5], in assay [9], in assay [10], in assay [11] and in assay [12] was inactive.

For the origin of these results see PubChem BioAssay (EPA / NIEHS).
